From PubChem BioAssay AID1053124 (Broad Institute, 2014)
Potency and affinity values are given separately. Activity calls are given as the source filed them.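 Rule for the calls: active = cell killing whose fitted half-effect concentration is at most twice the top valid dose tested; inconclusive = flat curve with 30 to 70% killing, or a poor fit; inactive = effect in the rising direction, plus the rest.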

Assay: A549 cell cytotoxicity, dose response, cytotoxicity control, ATP luminescence, cherry-pick, set 2 (AID 1053124)
Details: A549 viability, ATP luminescence (CellTiter-Glo), 72 h; series mostly up to 26 µM
In the case of `CC12CC(c3ccccc3O1)C(C(=O)OCc1ccccc1)C(=O)N2` (stereo not drawn), the outcome was “inactive”. In the case of `CC(C)OP(=O)(O)NC(=O)c1ccccc1`, the outcome was “inactive”. For `N#CC1=C(N)Oc2cc(O)ccc2C1c1ccc2c(c1)OCO2` (stereo not drawn), the outcome was “inactive”.
